Holding throughout (assay): growth (OD600 after 10 h); higher = more growth (less inhibition)
Test [1] relates to E. coli TESEC Alr+ wild-type control. The note with it: compound 0.1 mM; raw OD600 reference: median of DMSO wells 0.241, cell-free background 0.041. On the procedure: (§1)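 TESEC Mtb Alr E. coli, or the Alr+ wild-type control, in 384-well plates with Prestwick library compounds at 0.1 mM and 1% DMSO, across arabinose induction levels of 1E3 to 1E7 nM. Growth is read as OD600 after 10 h at 37 °C in triplicate biological replicates.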

Test [2] relates to E. coli TESEC Mtb Alr. The following applies: compound 0.1 mM. Here is the method: as §1
The test system of test [3] is E. coli TESEC Mtb Asd. The note with it: compound 0.1 mM. Here is the method:
(§2)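 TESEC E. coli strains in which the native enzyme is deleted and replaced by arabinose-inducible Mtb Asd, DapB, CysH or TrpD, each grown in its selective medium. Strains were screened against the Prestwick library at 0.1 mM and 1% DMSO in 384-well format at low and high arabinose induction. Growth is read as OD600 after 10 h in triplicate.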

Test [4] relates to E. coli TESEC Mtb DapB. The following applies: compound 0.1 mM. On the procedure:
as §2

For test [5], the system named is E. coli TESEC Alr+ wild-type control. The following applies: compound 0.1 mM; raw OD600 reference: median of DMSO wells 0.49, cell-free background 0.052. Here is the method:
(§3)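 TESEC Mtb Alr E. coli (ΔaraC ΔtolC ΔentC Δalr ΔdadX, arabinose-inducible Mtb Alr) or the Alr+ wild-type control strain, grown in defined M9-fructose medium without D-alanine in 96-well plates with Prestwick library compounds at 0.1 mM and 1% DMSO. Low Alr induction is 0.1 µM arabinose and high induction is 10 mM arabinose.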

Test [6] concerns E. coli TESEC Mtb Alr. The following applies: compound 0.1 mM. Here is the method:
as §3
The source holds these as a separate data set.

[7] abbreviates: arabinose 1000 nM, raw OD600 reference: median of DMSO wells 0.294, cell-free background 0.041.
Where [8] appears, read: arabinose 10000 nM, raw OD600 reference: median of DMSO wells 0.264, cell-free background 0.041.
The mark [9] stands for this setting: arabinose 100000 nM, raw OD600 reference: median of DMSO wells 0.201, cell-free background 0.041.
The mark [10] stands for this setting: arabinose 1000000 nM, raw OD600 reference: median of DMSO wells 0.193, cell-free background 0.041.
[11] abbreviates: arabinose 10000000 nM, raw OD600 reference: median of DMSO wells 0.146, cell-free background 0.041.
Where [12] appears, read: arabinose induction (level): High, raw OD600 reference: median of DMSO wells 0.331, cell-free background 0.041.
Where [13] appears, read: arabinose induction (level): Low, raw OD600 reference: median of DMSO wells 0.417, cell-free background 0.041.
Setting [14] is: arabinose induction (level): High, raw OD600 reference: median of DMSO wells […], cell-free background 0.041.
[15] abbreviates: arabinose induction (level): Low, raw OD600 reference: median of DMSO wells 0.227, cell-free background 0.041.
Setting [16] is: arabinose 100 nM, raw OD600 reference: median of DMSO wells 0.413, cell-free background 0.052.
Where [17] appears, read: arabinose 10000000 nM, raw OD600 reference: median of DMSO wells […], cell-free background 0.052.

Structures can show the parent of a compound that is named as a salt. ± gives the standard deviation of the averaged measurements.

Turning to `CCCCCCC[N+](CC)(CC)CCCCc1ccc(Cl)cc1` [Clofilium tosylate], the growth is 0.03993 ± 0.00025 in test [1]; 0.03923 ± 5.8e-05 in test [2] (setting [7]); 0.039 ± 0.00017 in test [2] (setting [8]); 0.03977 ± 0.00021 in test [2] (setting [9]); 0.03863 ± 0.00025 in test [2] (setting [10]); 0.0398 ± 0.00026 in test [2] (setting [11]). In addition, the growth is 0.0468 ± 0.00026 in test [3] (setting [12]); 0.0474 ± 0.00051 in test [3] (setting [13]); 0.0462 ± 0.00046 in test [4] (setting [14]); 0.0478 ± 0.0034 in test [4] (setting [15]); 0.0487 ± 0.00091 in test [5]; 0.0551 ± 0.0018 in test [6] (setting [16]). This molecule also registered a growth in test [6] (setting [17]) of 0.05213 ± 0.0004.

As to `CN[C@H]1CC[C@@H](c2ccc(Cl)c(Cl)c2)c2ccccc21` [Sertraline], the growth in test [1] was determined as 0.0407 ± 0.00036; in test [2] (setting [7]), 0.0417 ± 0.0013; in test [2] (setting [8]), 0.0403 ± 0.0019; in test [2] (setting [9]), 0.0432 ± 0.0016; in test [2] (setting [10]), 0.0393 ± 0.0007; in test [2] (setting [11]) it was 0.0414 ± 0.00047. Besides, the growth was determined as 0.0545 ± 0.0057 in test [3] (setting [12]); 0.0508 ± 0.0037 in test [3] (setting [13]); 0.0504 ± 0.00093 in test [4] (setting [14]); 0.0522 ± 0.0014 in test [4] (setting [15]); 0.0502 ± 0.00068 in test [5]; 0.392 ± 0.036 in test [6] (setting [16]). This molecule showed a growth in test [6] (setting [17]) of 0.0517 ± 0.00092.

Consider `Cc1c(Cl)cccc1Nc1ccccc1C(=O)O` [Tolfenamic acid], for which the growth in test [1] is 0.0444 ± 0.0007; in test [2] (setting [7]), 0.0448 ± 0.0007; in test [2] (setting [8]), 0.0413 ± 0.0001; in test [2] (setting [9]), 0.0477 ± 0.0013; in test [2] (setting [10]), 0.0424 ± 0.00053; in test [2] (setting [11]) it was 0.0598 ± 0.0014. Moreover, the growth in test [3] (setting [12]) was determined as 0.0513 ± 0.0022; in test [3] (setting [13]) it was 0.052 ± 0.004; in test [4] (setting [14]), 0.0686 ± 0.0054; in test [4] (setting [15]) it was 0.0876 ± 0.044; in test [5], 0.0743 ± 0.0023; in test [6] (setting [16]), 0.0964 ± 0.065. The molecule further had a growth in test [6] (setting [17]) of 0.0536 ± 0.0002.

For the molecule `C[C@]12CC[C@@H]3c4ccc(OS(=O)(=O)O)cc4CC[C@H]3[C@@H]1CCC2=O` [Estropipate], the growth in test [1] turned out to be 0.229 ± 0.0082; in test [2] (setting [7]), 0.277 ± 0.011; in test [2] (setting [8]), 0.251 ± 0.0064; in test [2] (setting [9]), 0.177 ± 0.011; in test [2] (setting [10]), 0.151 ± 0.011; in test [2] (setting [11]) it was 0.127 ± 0.0018. The growth is 0.301 ± 0.023 in test [3] (setting [12]); 0.413 ± 0.039 in test [3] (setting [13]); 0.194 ± 0.016 in test [4] (setting [14]); 0.195 ± 0.013 in test [4] (setting [15]); 0.534 ± 0.11 in test [5]; 0.41 ± 0.0049 in test [6] (setting [16]). In test [6] (setting [17]), this molecule yielded a growth of 0.267 ± 0.0063.

`CCN(CC)CCOC(=O)C(Cc1cccc2ccccc12)CC1CCCO1` (centres undefined) [Nafronyl oxalate]: the growth in test [1] is 0.15 ± 0.0052; in test [2] (setting [7]), 0.219 ± 0.0043; in test [2] (setting [8]) it was 0.255 ± 0.014; in test [2] (setting [9]) it was 0.157 ± 0.0057; in test [2] (setting [10]), 0.0991 ± 0.0023; in test [2] (setting [11]), 0.151 ± 0.0053. In addition, the growth in test [3] (setting [12]) stood at 0.127 ± 0.0055; in test [3] (setting [13]), 0.309 ± 0.11; in test [4] (setting [14]), 0.184 ± 0.019; in test [4] (setting [15]) it was 0.174 ± 0.008; in test [5], 0.464 ± 0.015; in test [6] (setting [16]), 0.407 ± 0.0062. The molecule further gave a growth in test [6] (setting [17]) of 0.293 ± 0.015.

Turning to `COc1ccc(C(=O)c2ccccc2O)c(O)c1` [Dioxybenzone], the growth worked out at 0.125 ± 0.0069 in test [1]; 0.116 ± 0.0049 in test [2] (setting [7]); 0.124 ± 0.0053 in test [2] (setting [8]); 0.107 ± 0.005 in test [2] (setting [9]); 0.085 ± 0.0034 in test [2] (setting [10]); 0.107 ± 0.0014 in test [2] (setting [11]). In addition, the growth in test [3] (setting [12]) was 0.261 ± 0.022; in test [3] (setting [13]), 0.197 ± 0.0098; in test [4] (setting [14]), 0.183 ± 0.014; in test [4] (setting [15]) it was 0.23 ± 0.016; in test [5], 0.355 ± 0.014; in test [6] (setting [16]) it was 0.352 ± 0.05. The molecule also had a growth in test [6] (setting [17]) of 0.152 ± 0.014.

Turning to `NCCc1cc[nH]n1` [Betazole hydrochloride], the growth in test [1] was found to be 0.25 ± 0.0071; in test [2] (setting [7]), 0.254 ± 0.06; in test [2] (setting [8]) it was 0.259 ± 0.014; in test [2] (setting [9]) it was 0.2 ± 0.03; in test [2] (setting [10]), 0.1943 ± 0.00064; in test [2] (setting [11]), 0.14 ± 0.0021. Moreover, the growth in test [3] (setting [12]) is 0.279 ± 0.0079; in test [3] (setting [13]), 0.379 ± 0.081; in test [4] (setting [14]), 0.215 ± 0.021; in test [4] (setting [15]), 0.254 ± 0.052; in test [5] it was 0.494 ± 0.066; in test [6] (setting [16]) it was 0.408 ± 0.013. The molecule further displayed a growth in test [6] (setting [17]) of 0.305 ± 0.067.

Take `C=C1C(=O)O[C@H]2[C@H]1CC/C(C)=C/CC[C@@]1(C)O[C@@H]21` [Parthenolide]: the growth in test [1] amounted to 0.157 ± 0.0041; in test [2] (setting [7]), 0.303 ± 0.0032; in test [2] (setting [8]), 0.27 ± 0.0042; in test [2] (setting [9]), 0.232 ± 0.014; in test [2] (setting [10]) it was 0.185 ± 0.0044; in test [2] (setting [11]), 0.157 ± 0.0078. For the same molecule, the growth in test [3] (setting [12]) came to 0.155 ± 0.0046; in test [3] (setting [13]), 0.269 ± 0.036; in test [4] (setting [14]), 0.2 ± 0.0037; in test [4] (setting [15]) it was 0.224 ± 0.022; in test [5] it was 0.488 ± 0.038; in test [6] (setting [16]) it was 0.404 ± 0.013. In test [6] (setting [17]), this molecule had a growth of 0.316 ± 0.02.
